Data reported in PubChem BioAssay AID2718 (Broad Institute, 2010).
The campaign covered roughly 320,000 compounds. About 480 (0.15%) were called active. Another 1% or so got no clear call; they are omitted. For the sample, actives were picked, then their nearest neighbours and some compounds at random. Values without a mark were called inactive. Cut-off read from the data, not from the text of the source: active = inhibition above about 26% (passing the limit was not always enough); inconclusive = no clear call, values can overlap the other calls.

The molecules below were run against Histone deacetylase 3 (Homo sapiens) (UniProt O15379) (assay: inhibition of human HDAC3 enzyme activity – biochemical, fluorescence, cell-free homogeneous, primary screen (AID 2718)). Conditions: recombinant HDAC3, fluorogenic peptide/trypsin coupled, at 8.3 µM, active compounds read high.
Sequence of Histone deacetylase 3 (Homo sapiens) (O15379 whole entry, looked up): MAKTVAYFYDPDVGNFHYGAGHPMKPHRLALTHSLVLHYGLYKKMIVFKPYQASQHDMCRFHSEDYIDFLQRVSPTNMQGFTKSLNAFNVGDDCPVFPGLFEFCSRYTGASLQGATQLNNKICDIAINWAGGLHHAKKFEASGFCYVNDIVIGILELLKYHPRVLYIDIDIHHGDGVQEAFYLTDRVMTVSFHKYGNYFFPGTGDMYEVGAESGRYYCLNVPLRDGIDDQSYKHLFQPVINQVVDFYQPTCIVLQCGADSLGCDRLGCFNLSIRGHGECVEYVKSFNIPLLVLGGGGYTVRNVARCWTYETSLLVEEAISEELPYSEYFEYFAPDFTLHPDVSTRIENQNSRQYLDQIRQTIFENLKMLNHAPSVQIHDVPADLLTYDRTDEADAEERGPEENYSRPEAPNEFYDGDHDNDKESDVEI
Cn1c(N)c(C(=O)COC(=O)c2ccc3ccccc3c2)c(=O)n(C)c1=O gave an inhibition of -3.95%.
O=C(N/N=C/c1ccccn1)c1ccc(S(=O)(=O)N2CCCCCC2)cc1 was tested, and the inhibition was -5.66%.
O=C(N/N=C\c1ccc(-c2ccc(Cl)c(Cl)c2)o1)C(=O)N1CCCC1 was tested, and the inhibition was -2.85%.
Molecule O=C(C1=C[C@H](C2CC2)C[C@H](OCc2ccc(CO)cc2)O1)N1CCN(Cc2ccccc2)CC1 has an inhibition of -8.37%.
For CC1CN(C(=O)c2ccc([N+](=O)[O-])s2)CC(C)O1 (stereo unspecified), the inhibition was -3.39%.
Molecule NC[C@H](Cc1ccccc1)NCCc1cc(C(F)(F)F)cc(C(F)(F)F)c1 has an inhibition of 3.54%.
In the case of CCN(C(=O)COC(=O)c1ccccc1O)c1cccc2ccccc12, the inhibition is reported as 2.66%.
C=CC[C@H](CC(=O)NCCO)C(=O)N[C@@H](COC(=O)[C@@H](CC=C)Cc1ccc(F)cc1)Cc1c[nH]c2ccccc12 was tested, and the inhibition was 9.77%.
CC[C@@H]1CCCCc2ccccc2[C@@H](C(=O)C[C@H](O)CC(C)=O)OC1=O gave an inhibition of -4.02%.
With C=CC[C@@H](CC(=O)N[C@H](CO)Cc1ccccc1)C(=O)N[C@H](C)COC(=O)[C@@H](CC=C)Cc1ccc(F)cc1 the inhibition was 19.7%.
Work on CSc1cccc(NC(=S)N(C(C)C)C(C)c2ccccn2)c1 (stereo unspecified) yielded an inhibition of -0.0363%.
In the case of Cc1ccc(S(=O)(=O)N(CCCN(C)C)Cc2ccc3c(c2)OCO3)cc1, the inhibition is reported as 5.59%.
COc1ccc2sc(-c3ccc(S(C)(=O)=O)cc3)c(C#Cc3cncn3C)c2c1 was tested, and the inhibition was -6.51%.
Work on CC(=O)c1cccc(OCC(=O)OCC(=O)Nc2cc(S(=O)(=O)N3CCCCC3)ccc2C)c1 yielded an inhibition of 0.557%.
In the case of COc1ccc(OCC(=O)Nc2ccc(N3CCC(C)CC3)cc2)cc1, the inhibition is reported as 5.48%.
In the case of Fc1cnc(N2CCOCC2)nc1NCc1ccccc1, the inhibition is reported as -0.33%.
CCC(=O)c1ccc(OCC(=O)Nc2ccc(N3CCCCC3)cc2)cc1 was tested, and the inhibition was -1.33%.
With CCOC(=O)c1nn(-c2ccccc2F)c2nc(Nc3ccccc3)cc(=O)n12 the inhibition was 4.54%.
Work on COc1ccc2nc3n(c(=O)c2c1)-c1ccc(Cl)cc1C(=O)NC3Cc1ccccc1 (stereo unspecified) yielded an inhibition of -1.2%.
For C=C(Br)CN1CCN(CC(=C)Br)CC1, the inhibition was -3.73%.
Work on Cc1nc2ccc(NC(=O)c3cccc(S(=O)(=O)N4CCOCC4)c3)cc2s1 yielded an inhibition of -5.18%.
O=C(CCNC(=O)c1ccccc1)NN=Cc1ccc(Br)o1 showed an inhibition of 4.25%.
Work on COc1cc(CN2CCC(C(N)=O)CC2)ccc1OCc1ccccc1 yielded an inhibition of -3.96%.
With COC(=O)c1nc(NC(=O)c2ccccc2)n[nH]1 the inhibition was 58.7% (active).
For CN(C(=O)CSc1cccc[n+]1[O-])C1CCCCC1, the inhibition was -0.125%.
With COC(=O)c1nc(NC(=O)c2ccc(Cl)cc2)n[nH]1 the inhibition was 7.09%.
In the case of O=C(NC(=S)NC1CCSC1=O)c1ccccc1F (stereo unspecified), the inhibition is reported as -7.58%.
Work on COC(=O)[C@]1(CC(C)C)N[C@H](c2ccc(SC3CCCCC3)cc2)[C@@H]2C(=O)N(C)C(=O)[C@@H]21 yielded an inhibition of 16%.
With O=C(C1=C[C@H](c2ccc(C(F)(F)F)cc2)C[C@H](OCc2ccc(CO)cc2)O1)N1CCN(Cc2ccccc2)CC1 the inhibition was 33.5% (active).
With COc1cccc(NC(=O)C2C(c3ccccc3)C2(Cl)Cl)c1 (stereo unspecified) the inhibition was 10.8%.
Molecule O=C(Cc1ccccc1)Nc1c(Cl)ccc2nsnc12 has an inhibition of 2.55%.
Work on CSc1ncccc1C(=O)NCC(c1ccco1)N1CCCCC1 (stereo unspecified) yielded an inhibition of -0.371%.
For COc1cc(NC(=O)c2[nH]cnc2C(N)=O)cc(C(=O)Nc2cccc(C(F)(F)F)c2)c1, the inhibition was -8.89%.
In the case of COc1cc(C2CC(=O)N3CN(Cc4ccccc4)CSC3=C2C#N)ccc1OCc1ccccc1 (stereo unspecified), the inhibition is reported as 33.1% (active).
In the case of O=C(COc1ccc([N+](=O)[O-])cc1)Nc1ccc(N2CCCC2)cc1, the inhibition is reported as 54.5% (active).
For COc1ccc(C(=O)n2nc(-c3ccc(C)cc3)nc2N)cc1OC, the inhibition was 9.8%.
